# Values joined by “and” are separate entries in the source; they are usually repeats but may differ in a detail not shown here. Identical values can stand only once. The source holds several records for some structures; these can differ, active in one and inactive in another. Active and inactive are the calls of the source. The calls were made as follows: active = hit-call score of the fitted dose curve at least 0.9, where 1 is the maximum; inactive = score below 0.9.
# Experiments:
# [1] = APR_HepG2_NuclearSize_72hr: Apredica 72-hour HepG2 Assay for Nuclear Size (AID 2282925); conditions: high-content imaging, actives raise or lower the signal
# Method in brief: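 Nuclear size was read by high-content imaging of Hoechst 33342 stain after formaldehyde fixation. Compounds ran 72 h on HepG2 at 0.39 to 200 uM, with final DMSO 0.5% v/v. Curves fitted both directions relative to DMSO control.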
# [2] = ATG_CRE_CIS: Attagene CIS-FACTORIAL HepG2 Assay for human cAMP Responsive Element (CRE) binding protein 3 (AID 2282926); conditions: HepG2 CRE cis-reporter, Attagene multiplexed mRNA; actives raise or lower the signal
# Method in brief: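 Liver-derived HepG2, transfected with a CRE-containing reporter panel, exposed 24 h; transcript levels sized and quantified by capillary electrophoresis of labelled amplicons; signal changes either way referenced to vehicle.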
# [3] = target: CCAAT/enhancer-binding protein beta (Homo sapiens) (UniProt P17676); test: ATG_C_EBP_CIS: Attagene CIS-FACTORIAL HepG2 Assay for human CCAAT/Enhancer Binding Protein (C/EBP) beta (AID 2282927); conditions: HepG2 Attagene cis-factorial transcription factor reporter; actives raise or lower the signal
# Method in brief: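 Changes in reporter mRNA, rather than exogenous chimeric receptor activity, reflect native C/EBP signalling in transfected HepG2 cells dosed for 24 h; transcripts are detected by RT-PCR and capillary electrophoresis.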
# [4] = ATG_CMV_CIS: Attagene CIS-FACTORIAL HepG2 Assay for human CMV (Internal Marker) (AID 2282928); conditions: HepG2 CMV promoter reporter, transcription factor profiling; actives raise or lower the signal;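 also: endpoint acts as a background internal control marker rather than a target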
# Method in brief: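 Reporter transcripts from transfected HepG2 cells are isolated after 24 h of chemical dosing, reverse-transcribed and amplified. Fragments labeled with 6-FAM are cut with HpaI and quantified by capillary electrophoresis; DMSO defines baseline.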
# [5] = target: Aryl hydrocarbon receptor (Homo sapiens) (UniProt P35869); test: ATG_Ahr_CIS: Attagene CIS-FACTORIAL HepG2 Assay for human Aryl Hydrocarbon Receptor (Ahr) (AID 2282930); conditions: HepG2 AhR cis-factorial reporter transcription; actives raise or lower the signal
# Method in brief: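 HepG2, transient MRTU (cis) transfection, 24 h exposure. RNA → cDNA → PCR → 6-FAM primer extension → HpaI 2 h 37 C → CE. Fit: bidirectional, DMSO baseline.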
# [6] = ATG_AP_2_CIS: Attagene CIS-FACTORIAL HepG2 Assay for human Activator Protein 2 (AP-2) (AID 2282932); conditions: HepG2 AP-2 cis-reporter, Attagene transcription factor profiling; actives raise or lower the signal
# Method in brief: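 Transiently transfected HepG2 cells are exposed to chemical for 24 h. Reporter transcripts are then measured as fluorescence following RT-PCR and capillary separation, and gain- or loss-of-signal is fitted relative to DMSO.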
# [7] = ATG_BRE_CIS: Attagene CIS-FACTORIAL HepG2 Assay for human Bone Morphogenetic Protein (BMP) Response Element (BRE) (AID 2282933); conditions: HepG2 BMP response element reporter, Attagene transcription factor profiling; actives raise or lower the signal
# Method in brief: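 HepG2 cells transiently transfected with CIS reporter units (endogenous TF activity, BMP response element), dosed 24 h. Reporter mRNA quantified by RT-PCR, fluorescent labelling and capillary electrophoresis; bidirectional fit vs DMSO baseline.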
# [8] = target: Retinoic acid receptor alpha (Homo sapiens) (UniProt P10276); test: ATG_DR5_RAR_CIS: Attagene CIS-FACTORIAL HepG2 Assay for human Retinoic Acid Receptor Alpha (RARE), DR5 submotif (AID 2282934); conditions: HepG2 Attagene cis-factorial RARE DR5 reporter, mRNA; actives raise or lower the signal;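 as to AC50: reporter responds to endogenous RAR alpha beta and gamma in HepG2 not RARA alone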
# Method in brief: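 HepG2, transient cis-reporter transfection, 24 h exposure. mRNA readout: RT-PCR, FAM label, HpaI cut, capillary electrophoresis. DMSO baseline, gain/loss fitting.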
# [9] = ATG_E_Box_CIS: Attagene CIS-FACTORIAL HepG2 Assay for human Enhancer Box (E-box) (AID 2282936); conditions: HepG2 E-box cis-reporter transcription, actives raise or lower the signal
# Method in brief: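 Fluorescent reporter fragments separated by capillary electrophoresis gave the signal; mRNA came from HepG2 cells transfected with cis-element reporters and treated 24 h. Curves fitted bidirectionally relative to DMSO controls.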
# [10] = ATG_M_61_CIS: Attagene CIS-FACTORIAL HepG2 Assay for M61 Transcription Factor (Internal Marker) (AID 2282937); conditions: HepG2 Attagene CIS-FACTORIAL M61 internal marker reporter; actives raise or lower the signal
# Method in brief: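 Transfect HepG2 with MRTUs; dose 24 h; isolate RNA; reverse-transcribe with DNase I treatment; PCR-amplify, FAM-label and cut with HpaI for 2 h at 37 C; resolve by CE. Bidirectional fitting against DMSO.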
# [11] = ATG_EGR_CIS: Attagene CIS-FACTORIAL HepG2 Assay for human Early Growth Response 1 (EGR1) (AID 2282938); conditions: HepG2 Attagene CIS-FACTORIAL EGR reporter mRNA; actives raise or lower the signal
# Method in brief: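 After a 24 h treatment of transiently transfected HepG2 cells, total RNA was reverse-transcribed and reporter sequences PCR-amplified, labelled and run on capillary electrophoresis. Reporters sit under cis-regulatory promoters sensing endogenous factors.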
# [12] = ATG_M_19_CIS: Attagene CIS-FACTORIAL HepG2 Assay for M19 Transcription Factor (Internal Marker) (AID 2282939); conditions: HepG2 Attagene CIS-FACTORIAL M19 internal marker reporter; actives raise or lower the signal
# Method in brief: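 HepG2 cells transiently transfected with cis-regulated multiplexed reporter units, dosed 24 h. Reporter mRNA quantified by RT-PCR and capillary electrophoresis; internal background marker fitted bidirectionally versus DMSO.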
# [13] = target: Hepatocyte nuclear factor 3-beta (Homo sapiens) (UniProt Q9Y261); test: ATG_FoxA2_CIS: Attagene CIS-FACTORIAL HepG2 Assay for human Forkhead box A2 (FOXA2) (AID 2282942); conditions: HepG2 cis-reporter transcription factor activity, 24 h; actives raise or lower the signal
# Method in brief: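 24 h dosing of HepG2 bearing cis-reporter constructs; mRNA readout by RT-PCR/CE fluorescence; bidirectional fit, DMSO baseline.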
# [14] = ATG_FoxO_CIS: Attagene CIS-FACTORIAL HepG2 Assay for human Forkhead box O (FoxO) (AID 2282943); conditions: HepG2 Attagene cis-reporter, FoxO element, mRNA; actives raise or lower the signal
# Method in brief: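 Human hepatoma HepG2 cells carry transiently introduced reporter transcription units controlled by cis promoter elements. Chemical treatment lasted 24 h, and mRNA signal was compared with DMSO.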
# [15] = ATG_GATA_CIS: Attagene CIS-FACTORIAL HepG2 Assay for human GATA Binding Protein (AID 2282944); conditions: HepG2 GATA cis-element reporter, Attagene multiplex mRNA; actives raise or lower the signal
# Method in brief: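 HepG2 cells transiently transfected with multiplexed cis-element reporter units measure endogenous GATA activity; after 24 h compound exposure, reporter mRNA quantified by RT-PCR and capillary electrophoresis. Changes fitted in both directions vs DMSO.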
# [16] = ATG_DR4_LXR_CIS: Attagene CIS-FACTORIAL HepG2 Assay for human Liver X Receptor (LXR), DR4 submotif (AID 2282929); conditions: HepG2 Attagene DR4 cis-reporter, mRNA transcription; actives raise or lower the signal
# Method in brief: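 Total RNA from 24 h-treated, MRTU-transfected HepG2 cells underwent reverse transcription, PCR, fluorescent primer extension and restriction digestion before capillary electrophoresis. Both increases and decreases in reporter signal were fitted against DMSO.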
# [17] = ATG_ERE_CIS: Attagene CIS-FACTORIAL HepG2 Assay for Estrogen Response Element (ERE) (AID 2282940); conditions: HepG2 ERE cis-reporter, Attagene RNA transcript; actives raise or lower the signal
# Method in brief: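 HepG2 cells transiently transfected with multiplexed cis-element reporter units, measuring endogenous transcription factor activity; ERE reporter mRNA quantified after 24 h exposure by RT-PCR, fluorescent labelling, HpaI digestion and capillary electrophoresis. Bidirectional change versus DMSO.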
# [18] = ATG_AP_1_CIS: Attagene CIS-FACTORIAL HepG2 Assay for human Activator Protein 1 (AP-1) (AID 2282931); conditions: HepG2 Attagene cis-factorial AP-1 reporter mRNA; actives raise or lower the signal
# Method in brief: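 HepG2, transient cis-reporter transfection; 24 h; readout RT-PCR/CE fluorescence; DMSO baseline, gain and loss fitted.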
# [19] = target: Transcription factor E2F1 (Homo sapiens) (UniProt Q01094); test: ATG_E2F_CIS: Attagene CIS-FACTORIAL HepG2 Assay for human E2F Transcription Factor 1 (AID 2282935); conditions: HepG2 Attagene cis-reporter, E2F reporter RNA transcripts; actives raise or lower the signal
# Method in brief: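 Fluorescent RT-PCR products, digested with HpaI for 2 h at 37 C, are separated by capillary electrophoresis. Source RNA comes from transfected HepG2 cultures treated for 24 h.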
# [20] = ATG_Ets_CIS: Attagene CIS-FACTORIAL HepG2 Assay for human Erythroblast Transformation Specific (ETS) (AID 2282941); conditions: HepG2 ETS cis-reporter transcription, actives raise or lower the signal
# Method in brief: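 Bidirectional fit versus DMSO of reporter mRNA signal, detected by RT-PCR and capillary electrophoresis in HepG2 cells transiently transfected with cis-element reporters and dosed 24 h.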
# Retinoic acid receptor alpha (Homo sapiens), sequence (P10276 whole entry, looked up): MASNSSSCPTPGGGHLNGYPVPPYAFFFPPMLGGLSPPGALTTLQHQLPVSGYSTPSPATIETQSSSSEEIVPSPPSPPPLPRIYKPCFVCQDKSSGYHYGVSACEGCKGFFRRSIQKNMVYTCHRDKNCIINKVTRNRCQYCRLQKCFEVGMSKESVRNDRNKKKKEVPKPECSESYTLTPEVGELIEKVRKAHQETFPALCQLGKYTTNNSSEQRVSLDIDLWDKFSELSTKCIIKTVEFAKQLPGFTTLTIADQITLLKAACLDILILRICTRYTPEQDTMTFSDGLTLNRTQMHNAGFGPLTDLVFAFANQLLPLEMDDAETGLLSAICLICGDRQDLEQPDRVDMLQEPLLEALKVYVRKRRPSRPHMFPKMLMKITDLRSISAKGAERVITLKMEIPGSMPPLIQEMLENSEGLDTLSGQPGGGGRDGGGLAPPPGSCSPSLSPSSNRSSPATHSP
# CCAAT/enhancer-binding protein beta (Homo sapiens), sequence (P17676 whole entry, looked up): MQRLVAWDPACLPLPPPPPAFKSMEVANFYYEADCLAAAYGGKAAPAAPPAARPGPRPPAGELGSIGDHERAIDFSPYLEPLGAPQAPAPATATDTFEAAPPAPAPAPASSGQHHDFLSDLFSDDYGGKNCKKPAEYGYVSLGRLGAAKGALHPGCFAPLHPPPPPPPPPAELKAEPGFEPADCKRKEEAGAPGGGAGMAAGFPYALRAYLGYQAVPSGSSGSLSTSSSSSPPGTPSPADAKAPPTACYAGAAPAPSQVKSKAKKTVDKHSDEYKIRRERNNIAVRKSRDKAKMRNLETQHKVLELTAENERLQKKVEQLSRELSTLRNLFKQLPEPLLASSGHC
# Hepatocyte nuclear factor 3-beta (Homo sapiens), sequence (Q9Y261 whole entry, looked up): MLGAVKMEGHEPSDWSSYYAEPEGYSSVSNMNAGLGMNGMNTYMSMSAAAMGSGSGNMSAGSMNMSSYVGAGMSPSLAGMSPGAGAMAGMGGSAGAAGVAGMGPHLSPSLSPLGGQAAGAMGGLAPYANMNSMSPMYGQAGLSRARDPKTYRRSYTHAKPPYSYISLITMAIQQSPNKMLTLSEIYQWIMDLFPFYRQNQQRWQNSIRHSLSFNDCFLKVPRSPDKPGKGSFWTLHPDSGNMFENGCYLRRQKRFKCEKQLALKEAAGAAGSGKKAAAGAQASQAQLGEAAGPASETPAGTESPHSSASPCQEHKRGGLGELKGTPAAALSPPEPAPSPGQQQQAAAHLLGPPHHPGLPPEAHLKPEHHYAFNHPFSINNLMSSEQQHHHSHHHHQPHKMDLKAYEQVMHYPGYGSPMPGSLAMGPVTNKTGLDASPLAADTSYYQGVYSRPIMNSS
# Aryl hydrocarbon receptor (Homo sapiens), sequence (P35869 whole entry, looked up): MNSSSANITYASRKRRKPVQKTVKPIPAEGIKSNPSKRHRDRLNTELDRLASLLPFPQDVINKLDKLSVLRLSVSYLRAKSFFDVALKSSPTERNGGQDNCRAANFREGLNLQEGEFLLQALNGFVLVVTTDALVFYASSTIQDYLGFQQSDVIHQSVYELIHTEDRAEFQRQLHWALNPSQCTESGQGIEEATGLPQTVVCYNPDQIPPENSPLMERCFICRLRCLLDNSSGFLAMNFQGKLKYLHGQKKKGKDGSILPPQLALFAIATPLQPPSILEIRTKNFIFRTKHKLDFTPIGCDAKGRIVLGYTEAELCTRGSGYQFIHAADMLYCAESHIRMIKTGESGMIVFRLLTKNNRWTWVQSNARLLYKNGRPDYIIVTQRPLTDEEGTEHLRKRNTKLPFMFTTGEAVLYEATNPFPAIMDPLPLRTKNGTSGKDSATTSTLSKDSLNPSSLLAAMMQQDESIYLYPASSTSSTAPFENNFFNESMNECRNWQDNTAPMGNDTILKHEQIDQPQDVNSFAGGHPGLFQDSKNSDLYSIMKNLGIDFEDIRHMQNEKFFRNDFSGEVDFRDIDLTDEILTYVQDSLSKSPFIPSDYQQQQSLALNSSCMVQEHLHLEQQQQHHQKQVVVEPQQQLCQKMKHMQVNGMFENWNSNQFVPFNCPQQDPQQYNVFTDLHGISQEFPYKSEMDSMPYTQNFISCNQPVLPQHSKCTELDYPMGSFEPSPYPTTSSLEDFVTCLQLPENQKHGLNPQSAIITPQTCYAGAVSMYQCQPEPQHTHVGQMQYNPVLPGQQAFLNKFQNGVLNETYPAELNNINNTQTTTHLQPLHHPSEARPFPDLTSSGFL
# Transcription factor E2F1 (Homo sapiens), sequence (Q01094 whole entry, looked up): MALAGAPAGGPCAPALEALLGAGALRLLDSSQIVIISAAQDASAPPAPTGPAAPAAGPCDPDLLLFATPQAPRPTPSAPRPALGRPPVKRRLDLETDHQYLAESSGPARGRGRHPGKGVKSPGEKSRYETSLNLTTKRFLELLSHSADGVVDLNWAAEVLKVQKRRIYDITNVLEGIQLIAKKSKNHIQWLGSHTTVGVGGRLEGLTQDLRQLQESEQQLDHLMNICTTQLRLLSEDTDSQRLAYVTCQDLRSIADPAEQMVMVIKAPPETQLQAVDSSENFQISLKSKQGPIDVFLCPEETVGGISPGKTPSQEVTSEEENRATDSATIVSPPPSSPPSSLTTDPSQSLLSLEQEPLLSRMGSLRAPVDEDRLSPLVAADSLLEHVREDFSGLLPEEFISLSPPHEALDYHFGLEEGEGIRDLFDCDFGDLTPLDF
smiles,measurement,setting,value
Oc1ccc(Cl)cc1Cc1ccccc1,AC50,[1],110 µM (active)
same,outcome,[1],inactive
same,AC50,[2],13.4 µM (active)
same,outcome,[2],inactive
same,AC50,[3],8.76 µM (active)
same,outcome,[3],inactive
same,AC50,[4],15.2 µM (active)
same,outcome,[4],inactive
same,outcome,[5],inactive
same,AC50,[6],17.6 µM (active)
same,outcome,[6],inactive
same,AC50,[7],9.67 µM (active)
same,outcome,[7],inactive
same,outcome,[8],inactive
same,AC50,[9],11.1 µM (active)
same,outcome,[9],inactive
same,outcome,[10],inactive
same,AC50,[11],14.9 µM (active)
same,outcome,[11],inactive
same,outcome,[12],inactive
same,outcome,[13],inactive
same,AC50,[14],20.4 µM (active)
same,outcome,[14],inactive
same,AC50,[15],20.2 µM (active)
same,outcome,[15],inactive
COc1cc(OC)nc(NC(=O)NS(=O)(=O)c2cc(NC=O)ccc2C(=O)N(C)C)n1,outcome,[1],inactive
same,outcome,[2],inactive
same,AC50,[3],13.3 µM (active)
same,outcome,[4],inactive
same,outcome,[16],inactive
same,outcome,[5],inactive
same,outcome,[6],inactive
same,outcome,[7],inactive
same,outcome,[8],inactive
same,outcome,[9],inactive
same,outcome,[10],inactive
same,outcome,[11],inactive
same,outcome,[12],inactive
same,outcome,[17],inactive
same,outcome,[13],inactive
same,outcome,[14],inactive
same,outcome,[15],inactive
CCCN(CCOc1c(Cl)cc(Cl)cc1Cl)C(=O)n1ccnc1,outcome,[1],inactive
same,outcome,[2],inactive
same,outcome,[3],inactive
same,AC50,[4],11.1 µM (active)
same,outcome,[4],inactive
same,outcome,[6],inactive
same,AC50,[7],15.1 µM (active)
same,outcome,[7],inactive
same,AC50,[8],3.01 µM (active)
same,outcome,[8],inactive
same,outcome,[9],inactive
same,outcome,[10],inactive
same,outcome,[11],inactive
same,outcome,[12],inactive
same,outcome,[13],inactive
same,outcome,[14],inactive
same,outcome,[15],inactive
CC1(c2ccc(Oc3ccccc3)cc2)OC(=O)N(Nc2ccccc2)C1=O (centres undefined),outcome,[1],inactive
same,AC50,[2],1.3 µM (active)
same,outcome,[3],inactive
same,outcome,[4],inactive
same,outcome,[16],inactive
same,outcome,[5],inactive
same,outcome,[18],inactive
same,outcome,[6],inactive
same,AC50,[7],1.14 µM (active)
same,outcome,[8],inactive
same,outcome,[19],inactive
same,outcome,[9],inactive
same,outcome,[10],inactive
same,outcome,[11],inactive
same,outcome,[12],inactive
same,outcome,[17],inactive
same,outcome,[13],inactive
same,outcome,[14],inactive
same,outcome,[15],inactive
O=C(O)COc1ccc(Cl)cc1Cl,outcome,[1],inactive
same,outcome,[2],inactive
same,outcome,[3],inactive
same,outcome,[4],inactive
same,outcome,[16],inactive
same,outcome,[6],inactive
same,outcome,[7],inactive
same,outcome,[9],inactive
same,outcome,[10],inactive
same,outcome,[11],inactive
same,outcome,[12],inactive
same,outcome,[20],inactive
same,outcome,[13],inactive
same,outcome,[14],inactive
same,outcome,[15],inactive
ClC1C(Cl)C(Cl)C(Cl)C(Cl)C1Cl (centres undefined),outcome,[1],inactive
same,AC50,[2],16 µM (active)
same,outcome,[2],inactive
same,AC50,[3],61.8 µM (active)
same,outcome,[3],inactive
same,AC50,[4],65.5 µM (active)
same,outcome,[4],inactive
same,outcome,[5],inactive
same,outcome,[6],inactive
same,AC50,[7],10.5 µM (active)
same,outcome,[7],inactive
same,AC50,[8],11 µM (active) and 5.74 µM (active)
same,outcome,[8],inactive
same,AC50,[9],100 µM (active) and 69.6 µM (active)
same,outcome,[9],inactive
same,outcome,[10],inactive
same,outcome,[11],inactive
same,outcome,[12],inactive
same,outcome,[13],inactive
same,outcome,[14],inactive
same,outcome,[15],inactive
